Experimental data from PubChem BioAssay AID485364 (National Center for Advancing Translational Sciences (NCATS), 2010).
About 11,000 (3.1%) of roughly 360,000 compounds were called active. Another 4% or so got no clear call; they are omitted. The call rests on the fitted dose curve; in most records, active means well fitted inhibition curve with a large enough effect; inconclusive means small, poorly fitted or top-dose-only effect; inactive means no such curve, though single readings can be large or run the other way. This excerpt belongs to a sample that is enriched for actives.
Further: nearly all actives have a fitted effect of over 60% in size.
On the % scale 0 is the no-effect control and ±100 the full control effect; potency means the concentration at half of the fitted maximal effect.

These molecules were tested against Schistosoma mansoni thioredoxin glutathione reductase (TGR) (UniProt Q962Y6) (assay: qHTS Assay for the Inhibitors of Schistosoma Mansoni Peroxiredoxins). Conditions: purified TGR, DTNB reduction, TNB absorbance 405 nm; series mostly up to 114 µM; activity change, negative = inhibition: at the top concentration.
Summary of the method: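 First, TGR (20 nM dispensed) and NADPH were mixed with compound. Second, a 15 min room-temperature incubation followed. Third, further NADPH and then DTNB were added to start the reaction. Finally, TNB absorbance was monitored kinetically.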
With `Brc1cccc(-c2nnn3c2nc(NC2CCCCC2)c2ccccc23)c1` the “activity change, negative = inhibition” value was 37% (inactive). For `O=C(CSc1nnc(-c2c[nH]c3ccccc23)o1)c1ccccc1`, the “activity change, negative = inhibition” value was -1.66% (inactive). For `COc1ccc(CCNC(=O)Cn2c(=O)cc(C(F)(F)F)c3c(C)nn(C)c32)c(OC)c1`, the “activity change, negative = inhibition” value was 3.9% (inactive). With `COc1ccc(S(=O)(=O)NCc2cccn2Cc2cccc(C)c2)cc1Cl` the “activity change, negative = inhibition” value was -25% (inactive). In the case of `Cc1ccc(-c2nnc(Nc3ccc(OCC(N)=O)cc3)c3ccccc23)cc1S(=O)(=O)NCC1CCCO1` (stereo not drawn), the “activity change, negative = inhibition” value is reported as -2.06% (inactive). In the case of `COCCCN1C(=O)C(=O)/C(=C(/O)c2ccc(S(=O)(=O)N3CCOCC3)cc2)C1c1ccc(F)cc1` (stereo not drawn), the “activity change, negative = inhibition” value is reported as 5.3% (inactive). For `CN1CCN(C(=O)C2=C[C@H](c3ccc4c(c3)OCO4)C[C@H](OCc3ccc(CO)cc3)O2)CC1`, the “activity change, negative = inhibition” value was -1.84% (inactive). In the case of `Cc1ccc(-c2nn(-c3ccccc3)cc2/C=C2\SC(=S)N(CCCCCC(=O)O)C2=O)o1`, the Potency is reported as 12.6 µM (active). In the case of `COc1ccc(-c2c3c(=O)n(C)c(=O)n(C)c3cn2NC(C)=O)cc1`, the “activity change, negative = inhibition” value is reported as 0% (inactive). With `CCOc1ccccc1C(=O)NCc1ccc2c(c1)CCN2C(=O)c1ccc(F)cc1` the “activity change, negative = inhibition” value was 0.127% (inactive). `CCn1c2ccc(F)cc2c2nnc(SCCN3CCOCC3)nc21` was tested, and the “activity change, negative = inhibition” value was 0% (inactive). `O=C(C1CCC(Cn2c(=O)c3sccc3n(Cc3ccccc3F)c2=O)CC1)N1CCCCC1` (stereo not drawn) was tested, and the “activity change, negative = inhibition” value was 19% (inactive). With `Cc1ccc(NC(=O)c2oc3ccc(S(=O)(=O)N4CCCCC4)cc3c2C)cc1Cl` the “activity change, negative = inhibition” value was 7.17% (inactive). With `CCOc1ccc(CC(=O)NCCc2csc3nc(-c4ccccc4F)nn23)cc1` the “activity change, negative = inhibition” value was -10.2% (inactive). In the case of `COc1ccc(NC(=O)c2ccc3oc(=O)c(S(=O)(=O)c4ccc(F)cc4)cc3c2)c(OC)c1`, the “activity change, negative = inhibition” value is reported as 10.2% (inactive). For `COc1ccc(C(=O)CSc2c(C(C)C)cnc3c2c(=O)n(C)c(=O)n3C)cc1`, the “activity change, negative = inhibition” value was -11.9% (inactive). For `Cc1ccccc1CN1CCC(CNC(=O)c2cc3ccc4cccnc4c3[nH]2)CC1`, the “activity change, negative = inhibition” value was -12.3% (inactive). `Cc1ccccc1Nc1nn2c(=O)c3ccc(C(=O)NCCc4ccc(Cl)cc4)cc3nc2s1` was tested, and the “activity change, negative = inhibition” value was -12.3% (inactive). With `Cc1cc2nc(-c3ccc(NC(=O)c4cc5ccccc5o4)cc3)oc2cc1C` the “activity change, negative = inhibition” value was -1.68% (inactive). `CSc1ccc(NC(=O)Cn2nnnc2-c2ccccc2F)cc1` was tested, and the “activity change, negative = inhibition” value was 3.69% (inactive). With `Cc1ccc(CNC(=O)C(=O)c2cn(CC(=O)N3CCOCC3)c3ccccc23)cc1` the “activity change, negative = inhibition” value was -17% (inactive). For `CC1(C)N=C(SCc2ccccc2Cl)c2ccccc2N1`, the “activity change, negative = inhibition” value was -1.4% (inactive). `COc1ccc(CCNC(=O)c2ccc3c(c2)sc2nc(-c4ccc(C)cc4)cn23)cc1OC` was tested, and the “activity change, negative = inhibition” value was -1.96% (inactive). In the case of `CN(C)c1ccc(C(CNS(=O)(=O)c2cc(F)ccc2F)N2CCOCC2)cc1` (stereo not drawn), the Potency is reported as 44.7 µM (active). With `CCc1cc(CNC(=O)CC2C(=O)NCCN2Cc2ccccc2C(F)(F)F)on1` (stereo not drawn) the Potency was 35.5 µM (active). With `CSc1nc(-c2ccc(F)cc2)nc2c1Cc1c(CO)cnc(C)c1O2` the “activity change, negative = inhibition” value was -3.94% (inactive). `O=C(NCc1ccccn1)c1ccc2nc(-c3ccco3)c(-c3ccco3)nc2c1` was tested, and the Potency was 0.891 µM (active). For `CSc1nc(-c2ccco2)nn1C(=O)c1ccccc1Cl`, the Potency was 7.08 µM (active). With `CN(C)S(=O)(=O)c1ccc(N/C=C(\[N+](=O)[O-])S(=O)(=O)c2ccccc2)cc1` the Potency was 14.1 µM (active). With `COc1ccc(/C(C)=N/NC(=O)c2ccc3nc[nH]c3c2)cc1` the “activity change, negative = inhibition” value was -6.56% (inactive). `OCc1cnc(SCc2ccc(F)cc2)n1Cc1ccc(F)cc1` was tested, and the “activity change, negative = inhibition” value was -8.02% (inactive). With `Cc1cccc(NC(=O)c2ccc([N+](=O)[O-])o2)c1` the Potency was 31.6 µM (active). In the case of `Clc1cccc(-c2nc3nc4ccccc4nc3n2Cc2ccco2)c1`, the Potency is reported as 17.8 µM (active). In the case of `O=[N+]([O-])c1cc(-c2nc(-c3ccccc3)no2)ccc1NCc1ccco1`, the “activity change, negative = inhibition” value is reported as 9.25% (inactive). With `CC(C)c1ccc(NC(=O)Cn2nnc(C(=O)NCCc3ccccc3)c2N)cc1` the “activity change, negative = inhibition” value was 0.776% (inactive). For `CC(C)(C)c1ccc(C(=O)Nc2ccc3c(c2)CCCN3C(=O)c2cccs2)cc1`, the “activity change, negative = inhibition” value was -3.61% (inactive). `COc1cc(C2CC(=O)c3cnc(NC(C)=O)nc3C2)cc(OC)c1OC` (stereo not drawn) was tested, and the “activity change, negative = inhibition” value was -0.421% (inactive). With `COc1ccc(Cn2c(C(=O)O)c(CNCc3cccc(OC)c3)c3ccc(C)cc32)cc1` the “activity change, negative = inhibition” value was 3.42% (inactive). `CCn1cc(C(=O)OCC(=O)Nc2cc(C)cc(C)c2)c(=O)c2ccc(C)nc21` was tested, and the “activity change, negative = inhibition” value was 6.93% (inactive). `O=C(NCc1ccco1)c1ccc(Cn2c(=O)c3sccc3n(Cc3ccc(F)cc3)c2=O)cc1` was tested, and the “activity change, negative = inhibition” value was 1.62% (inactive). For `Cc1cccc(Nc2cc(C)nc(-n3nc(C)cc3C)n2)c1`, the “activity change, negative = inhibition” value was 2.04% (inactive). For `Cc1ccc(Cl)cc1NC(=O)/C(C#N)=C\c1cn(Cc2ccc(F)cc2)c2ccccc12`, the “activity change, negative = inhibition” value was -1.54% (inactive). `CN1CCN(S(=O)(=O)c2ccc(N3CCN(c4ccccc4O)CC3)c([N+](=O)[O-])c2)CC1` was tested, and the “activity change, negative = inhibition” value was -15.4% (inactive). For `CNC(=S)N/N=C/c1ccc(OCc2ccccc2)c(Br)c1`, the “activity change, negative = inhibition” value was -6.28% (inactive). `COc1ccc(OC)c(CNC(=O)CN2C(=O)CCn3nc(-c4cn(C)c5ccccc45)cc32)c1` was tested, and the “activity change, negative = inhibition” value was -1.65% (inactive). In the case of `Cc1ccc(C)c(N2CCN(C(c3ccccc3)c3nnc(-c4ccccc4)o3)CC2)c1` (stereo not drawn), the “activity change, negative = inhibition” value is reported as 3.88% (inactive). For `Cc1ccc(C(=O)C(=S)N2CCOCC2)cc1`, the “activity change, negative = inhibition” value was -13.4% (inactive). In the case of `Cc1cc(Cl)ccc1OCC(=O)N(Cc1ccc(N(C)C)cc1)C1CCS(=O)(=O)C1` (stereo not drawn), the “activity change, negative = inhibition” value is reported as -3.15% (inactive). `CCCc1nn2c(=O)cc(COC(=O)c3ccc(NC(=O)C(C)Oc4ccccc4)cc3)nc2s1` (stereo not drawn) was tested, and the “activity change, negative = inhibition” value was -1.34% (inactive). `O=C(CCS(=O)(=O)c1cc(Br)cc2c1N(C(=O)C1CC1)CC2)Nc1ccc(Br)cc1F` was tested, and the “activity change, negative = inhibition” value was -9.17% (inactive). In the case of `COC(=O)c1ccccc1NC(=O)C(Cc1ccccc1)N1Cc2ccccc2C1=O` (stereo not drawn), the “activity change, negative = inhibition” value is reported as -0.352% (inactive). With `O=C(Nc1ccc2c(c1)OCO2)c1cc(-c2cccc(Cl)c2)on1` the “activity change, negative = inhibition” value was 6.06% (inactive). With `CN(C(=O)COC(=O)c1cc(-c2ccco2)nc2ccccc12)C1CCS(=O)(=O)C1` (stereo not drawn) the Potency was 3.55 µM (active). For `COc1ccccc1-c1nnc(C2CCN(C(=O)c3ccc(Cl)cc3)CC2)o1`, the “activity change, negative = inhibition” value was 1.27% (inactive). With `O=C(NCCCO)C(=O)Nc1c2c(nn1-c1ccccc1)CSC2` the “activity change, negative = inhibition” value was -19.7% (inactive). In the case of `O=C(CSc1nccn1Cc1ccc(F)cc1)NCc1ccccc1`, the “activity change, negative = inhibition” value is reported as 1.52% (inactive). `Cc1ccc(NNC(=O)C2CCC2)cc1C` was tested, and the Potency was 56.2 µM (active). `Cc1cc(C)c(/C=C/c2onc(C)c2S(=O)(=O)N2CCC(C(=O)Nc3ccc(Cl)cc3C)CC2)c(C)c1` was tested, and the “activity change, negative = inhibition” value was 1.13% (inactive). In the case of `O=C(Nc1nonc1-c1ccc(Cl)cc1)c1ccco1`, the “activity change, negative = inhibition” value is reported as 5.07% (inactive). For `COc1ccc(CN(C)C(=O)c2cc(-c3ccc(C)cc3C)nc3ccccc23)c(OC)c1OC`, the “activity change, negative = inhibition” value was -1.05% (inactive). For `COC(=O)C1=C(C)NC(=O)/C1=C/c1ccc(CNS(=O)(=O)c2ccc(C)cc2)o1`, the Potency was 22.4 µM (active). In the case of `COc1ccc(C(=O)Nc2nonc2-c2ccc(OC)c(OC)c2)cc1Cl`, the “activity change, negative = inhibition” value is reported as -0.679% (inactive). With `CC(C)Cn1c(CCC(=O)O)ccc1-c1cccs1` the Potency was 22.4 µM (active). In the case of `CCOc1ccc2[nH]c(=O)c(CN(Cc3nnnn3Cc3ccccc3)CC3CCCO3)cc2c1` (stereo not drawn), the “activity change, negative = inhibition” value is reported as -4.32% (inactive). `COc1cccc(CNC(=O)C2CCN(S(=O)(=O)c3ccc4c(ccn4C)c3)CC2)c1` was tested, and the “activity change, negative = inhibition” value was -1.19% (inactive). With `CCOc1ccc(N(C)S(=O)(=O)c2cc(-c3cnc(C)o3)ccc2OC)cc1` the “activity change, negative = inhibition” value was -9.5% (inactive). For `O=CN1CCN(C2CC(=O)N(c3ccc4c(c3)OCO4)C2=O)CC1` (stereo not drawn), the Potency was 44.7 µM (active). In the case of `NC(=O)CSc1oc(-c2cccs2)nc1S(=O)(=O)c1ccccc1`, the “activity change, negative = inhibition” value is reported as -20.4% (inactive).
